Experiment [1] in a line: Cell Viability - HUV-EC-C (AID 542).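 Further: cells exposed to compound for 40 hours; nearly all actives have a fitted effect of over 35% in size.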 Further: potency means the concentration at half of the fitted maximal effect. A digest of the protocol: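 CellTiter-Glo luminescence measured ATP loss in HUV-EC-C cells (1000/well) after 40 hr compound exposure at 37 °C, in complete culture medium. Concentration-response data were Hill-fitted to give AC50.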
Experiment [2] can be described thus: Cell Viability - SH-SY5Y (AID 544).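 Further: cells exposed to compound for 40 hours; nearly all actives have a fitted effect of over 55% in size.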 Further: potency means the concentration at half of the fitted maximal effect.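 On viability change, negative = cytotoxic: 0% = DMSO alone and -100% = 100 µM tamoxifen.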 To be noted: SH-SY5Y neuroblastoma cell viability; viability change, negative = cytotoxic: at 92.2 µM (top of the series). A digest of the protocol: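 Cytotoxicity measured via ATP-dependent luciferase luminescence (CellTiter-Glo) following 40 h, 37 °C exposure of 1500 SH-SY5Y cells per well. Concentration-response data were fitted with the standard Hill equation to give AC50.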

Experiment [3] in a line: Cellular Toxicity (caspase-3) HepG2 (AID 654).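 Further: cells exposed to compound for 16 hours before reading; 0% = DMSO alone and 100% = caspase signal from 100 µM tamoxifen.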 A digest of the protocol: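 Caspase 3/7 activation is measured as a luminescence increase (aminoluciferin substrate) after 16 h compound exposure of human hepatocarcinoma HepG2 cells. AC50 values are Hill fits, scaled between DMSO baseline and 100 uM tamoxifen stimulation.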
Experiment [4] is described as follows: Cellular Toxicity (caspase-3) HUV-EC-C (AID 656).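 Further: 0% = DMSO basal and 100% = 100 µM tamoxifen.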 The procedure, abridged:
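HUV-EC-C cells (1000/well) in complete medium, compound-treated 16 h at 37 °C; caspase-3/7 activity read by Caspase-Glo 3/7 luminescence. Normalized to DMSO (basal) and 100 uM tamoxifen (100%); AC50 from Hill-equation concentration-response fits.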

A short description of experiment [5]: Cellular Toxicity (caspase-3) Mesangial (AID 660).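 Further: cells exposed to compound for 16 h before the caspase read.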 To be noted: Potency: caspase-3 activation. The procedure, abridged:
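Caspase 3/7 activation measured by Caspase-Glo 3/7 luminescence (20 min, room temperature) following 16 h exposure of mesangial cells (1000/well); AC50 from Hill-equation fit, normalized to DMSO and 100 uM tamoxifen.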

The nature of experiment [6]: Cellular Toxicity (caspase-3) N2a (AID 665).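 Further: compound exposure lasted 16 h at 37 °C before readout.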 A digest of the protocol:
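Caspase-3/7 activation measured as luminescence from Caspase-Glo reagent (1 h, room temperature) after 16 h compound exposure of mouse N2a cells. AC50 values from Hill-equation concentration-response, scaled between DMSO and 10 uM staurosporine.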

A short description of experiment [7]: Cellular Toxicity (caspase-3) NIH 3T3 (AID 666).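 Further: 0% = DMSO basal and 100% = 100 µM tamoxifen stimulation.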 The procedure, abridged:
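Caspase-Glo 3/7 luminescence reported caspase activation in 1000 NIH 3T3 cells/well after 16 h compound exposure at 37 C. DMSO set basal and 100 uM tamoxifen set 100% stimulation; concentration-response modeled with the Hill equation for AC50.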

The nature of experiment [8]: Cell Viability - LYMP2-001 (AID 921). Further: nearly all actives have a fitted effect of over 70% in size. Further: potency means the concentration at half of the fitted maximal effect. A digest of the protocol: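 Human lymphoblastoid LYMP2-001 cells, 2500 per well, in complete medium, treated 24 h at 37 C. Viability from cellular ATP by CellTiter-Glo luminescence; AC50 from Hill-equation fits of qHTS concentration-response.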
Experiment [9] in a line: Cell Viability - LYMP1-002 - Assay at 16 hr (AID 948). Further: potency means the concentration at half of the fitted maximal effect. A digest of the protocol: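 LYMP1-002 human lymphoblastoid cells, 2500/well, were treated with compounds for 16 hr at 37 C in complete medium. Viability was read as intracellular ATP by CellTiter-Glo luminescence, and AC50 was derived from a Hill fit to concentration-response data.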
The nature of experiment [10]: Cell Viability - LYMP1-003 - Assay at 24 hr (AID 963). Further: potency means the concentration at half of the fitted maximal effect.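 On viability change, negative = cytotoxic: plate controls were DMSO only for no effect and tetraoctylammonium bromide positive control for full effect.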 A digest of the protocol:
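Concentration-response qHTS: ATP loss measured by CellTiter-Glo luminescence after 24 h compound exposure at 37 C. Cells were LYMP1-003 human lymphoblastoid, 2500 per well. AC50 derived via standard Hill equation modeling.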

The nature of experiment [11]: Cell Viability - LYMP2-003 (AID 965).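 Further: cells exposed to compounds for 24 h before reading; nearly all actives have a fitted effect of over 50% in size.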 Further: potency means the concentration at half of the fitted maximal effect. The procedure, abridged:
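Human lymphoblastoid LYMP2-003 cells, 2500/well, exposed to compounds for 24 h at 37 C in complete medium. Viability read as intracellular ATP by CellTiter-Glo luminescence; AC50 from Hill-equation fits of qHTS concentration-response data.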

Experiment [12] in a line: Cell Viability - LYMP2-015 (AID 971). Further: nearly all actives have a fitted effect of over 55% in size. Further: potency means the concentration at half of the fitted maximal effect. The procedure, abridged:
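Cytotoxicity readout: decrease in intracellular ATP (CellTiter-Glo luminescence) in 2500 LYMP2-015 lymphoblastoid cells/well after 24 h compound exposure at 37 C. Concentration-response data fitted with the standard Hill equation to give AC50.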

A short description of experiment [13]: Cell Viability - LYMP2-019 (AID 973). Further: nearly all actives have a fitted effect of over 55% in size. Further: potency means the concentration at half of the fitted maximal effect. A digest of the protocol:
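AC50 values come from Hill-equation fits of luminescent intracellular ATP (CellTiter-Glo, 30 min, room temperature) following 24 h compound exposure at 37 C. Cells: LYMP2-019 lymphoblastoid line, 2500 per well, in complete culture medium.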

A short description of experiment [14]: Cell Viability - LYMP2-016 (AID 984). Further: nearly all actives have a fitted effect of over 55% in size. Further: potency means the concentration at half of the fitted maximal effect. The procedure, abridged: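 Human lymphoblastoid LYMP2-016 cells, 2500 per well, treated with compounds for 24 h at 37 C. Viability read as intracellular ATP by CellTiter-Glo luminescence after 30 min at room temperature; AC50 from Hill fits of concentration-response.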
A short description of experiment [15]: Cell Viability - LYMP2-018 (AID 985). Further: nearly all actives have a fitted effect of over 50% in size. Further: potency means the concentration at half of the fitted maximal effect. A digest of the protocol: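 Viability read as CellTiter-Glo luminescence (cellular ATP) after 24 hr compound exposure at 37 C of 2500 LYMP2-018 lymphoblastoid cells/well, pre-plated 5 hr. Hill-equation modelling gave AC50.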
Experiment [16] addresses Tumor necrosis factor (Homo sapiens) (UniProt P01375). In words: qHTS assay to identify small molecules that stimulate Tumor Necrosis Factor-alpha (TNF-alpha) secretion (AID 651757; active means well fitted curve in the direction sought with a large enough effect in the signal ratio; the % refers to the signal ratio; further: 0% is about no effect). A digest of the protocol: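 Secreted TNF-alpha quantified by TR-FRET sandwich of two labeled anti-TNF-alpha antibodies, incubated 3 hr at room temperature. Preceded by 17 hr, 37 C compound treatment of THP-1 cells at 3000 cells/well.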
On the technique in general: In qHTS, concentration-response curves come from the screen itself.

Experiment [17] concerns the target Peroxisome proliferator-activated receptor alpha (Homo sapiens) (UniProt Q07869). In words: qHTS assay for small molecule agonists of the peroxisome proliferator-activated receptor alpha (PPARalpha) signaling pathway (AID 651778). Further: % of control where 0% means no effect. To be noted: PathHunter PPARalpha complementation, chemiluminescence, 6 h; max response: hits give high values. A digest of the protocol: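 Chemiluminescence from complemented enzyme reported PPARalpha activation in cells after 6 hr of compound treatment at 37 C. The detection reagent was incubated for 60 min at room temperature, and compounds were scored as agonists.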

Experiment [18] in a line: qHTS assay for cell viability of the p53RE-bla HCT-116 cell line (AID 743292). Further: nearly all actives have a fitted effect of over 55% in size. Further: potency means the concentration at half of the fitted maximal effect. A digest of the protocol:
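ATP-based luminescent viability (CellTiter-Glo, 30 min RT) after 16 h compound treatment at 37 C of p53RE-bla HCT-116 cells, seeded at 4,000 cells/well and rested 5 h before dosing.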

Experiment [19] in a line: Cellular Toxicity (caspase-3) BJ (AID 658).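 Further: cells exposed to compound for 16 hours; 0% = DMSO basal and 100% = 10 µM staurosporine.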 The procedure, abridged:
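Caspase-Glo 3/7 luminescence, read 1 hr after reagent at room temperature, in normal BJ fibroblasts exposed 16 hours at 37 °C. AC50 values from Hill-equation concentration-response, scaled between DMSO basal and 10 uM staurosporine as 100%.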

Experiment [20] can be described thus: Cellular Toxicity (caspase-3) MRC-5 (AID 659).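 Further: 0% = DMSO basal and 100% = 10 µM staurosporine.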 A digest of the protocol: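 Luminescent Caspase-Glo 3/7 read-out (1 h, room temperature) after a 16 h, 37 °C compound exposure of MRC-5 lung fibroblasts at 1500 cells/well. Concentration-response AC50 from Hill equation; 0% DMSO, 100% 10 uM staurosporine.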

“And” between values parts separate entries of the source, which are not always exact repeats. Identical values can stand only once. Values without a mark were called inactive. Inconclusive results are not listed. The source made the active and inactive calls. Unless noted, the call rests on the fitted dose curve; in most records, active means well fitted curve in the direction sought with a large enough effect; inconclusive means small, poorly fitted or top-dose-only effect, or another doubt; inactive means no such curve, though single readings can be large; an effect the other way counts as inactive or inconclusive.

Chain of Tumor necrosis factor (Homo sapiens) (P01375 whole entry, looked up): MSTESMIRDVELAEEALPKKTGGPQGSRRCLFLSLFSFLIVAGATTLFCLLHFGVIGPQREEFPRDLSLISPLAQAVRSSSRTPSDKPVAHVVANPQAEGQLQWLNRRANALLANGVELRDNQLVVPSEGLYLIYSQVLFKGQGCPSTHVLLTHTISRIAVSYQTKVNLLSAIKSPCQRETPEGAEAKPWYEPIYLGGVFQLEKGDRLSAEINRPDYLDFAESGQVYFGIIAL
Chain of Peroxisome proliferator-activated receptor alpha (Homo sapiens) (Q07869 whole entry, looked up): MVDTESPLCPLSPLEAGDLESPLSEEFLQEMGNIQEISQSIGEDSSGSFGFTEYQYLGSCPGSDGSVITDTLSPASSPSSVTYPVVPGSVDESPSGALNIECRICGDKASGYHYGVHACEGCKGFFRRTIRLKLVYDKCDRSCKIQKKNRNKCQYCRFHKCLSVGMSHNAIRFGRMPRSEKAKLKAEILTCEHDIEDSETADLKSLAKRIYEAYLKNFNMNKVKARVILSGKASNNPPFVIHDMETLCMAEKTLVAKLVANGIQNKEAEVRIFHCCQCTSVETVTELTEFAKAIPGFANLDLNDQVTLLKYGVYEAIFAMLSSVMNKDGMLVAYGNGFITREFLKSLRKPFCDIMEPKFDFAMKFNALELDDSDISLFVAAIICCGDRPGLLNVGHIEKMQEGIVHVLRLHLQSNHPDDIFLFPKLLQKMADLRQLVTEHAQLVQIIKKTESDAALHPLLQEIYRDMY

As for `N#CC(Cl)Cl`, the Potency entry in experiment [1], in experiment [2], in experiment [5], in experiment [9], in experiment [10] and in [11] was “inactive” in each case. Besides, in [16], the Potency result was “inactive”. In addition, the call in experiment [3], in [4], in experiment [6] and in experiment [7] was inactive. The Potency in experiment [8] is 10 µM (active); in [12] it was 12.6 µM (active); in experiment [13], 15.8 µM (active); in [14] it was 25.1 µM (active); in experiment [15], 12.6 µM (active); in experiment [18], 44.7 µM (active). In addition, the max response in experiment [17] was -3.95%.

Turning to `C(=NC1CCCCC1)=NC1CCCCC1`, the Potency result in experiment [1], in [2], in [5], in [9], in experiment [10] and in [11] was “inactive” throughout. Further, the Potency result in experiment [16] and in [18] was “inactive” in each case. Moreover, the call in experiment [3], in experiment [4], in experiment [19], in experiment [20], in experiment [6] and in experiment [7] was inactive. For the same compound, the max response in experiment [17] was -9.68% and -4.28%.

As for `COP(=O)(OC)O/C(=C\Cl)c1cc(Cl)c(Cl)cc1Cl`, the viability change, negative = cytotoxic in [2] was -89.6% (active). Also, the result in experiment [3], in experiment [4], in experiment [19], in experiment [20], in experiment [6] and in experiment [7] was inactive. For the same compound, the Potency result in [5], in experiment [8], in experiment [9], in experiment [10], in experiment [11] and in experiment [12] was “inactive” each time. The Potency entry in experiment [13], in experiment [14], in [16] and in experiment [18] was “inactive” each time. Also, the max response in experiment [17] is -3%.

Regarding `FC(F)(F)c1ccc(Cl)cc1`, the Potency result in experiment [1], in [2], in experiment [5], in [8], in experiment [9] and in experiment [10] was “inactive” each time. The Potency entry in experiment [11], in experiment [12], in [13], in [14], in experiment [15] and in experiment [16] was “inactive” in each case. The Potency entry in experiment [18] was “inactive”. The call in experiment [3], in [4], in [19], in experiment [20], in experiment [6] and in [7] was inactive. In addition, the max response in [17] was 1.19% and -0.788%.

As for `ClC1=C(Cl)C2(Cl)C3C(Cl)C(Cl)CC3C1(Cl)C2(Cl)Cl` (centres undefined), the viability change, negative = cytotoxic in experiment [2] is -97.5% (active). The compound was called inactive in experiment [3], in experiment [19], in experiment [20] and in experiment [7]. Moreover, the Potency entry in [5], in experiment [8], in experiment [10], in experiment [12], in experiment [13] and in experiment [14] was “inactive” throughout. Besides, the Potency entry in [15] and in experiment [16] was “inactive” throughout. The Potency in experiment [18] was 50.1 µM (active).

As to `N#CSCSC#N`, the Potency in [1] was 25.1 µM (active); in experiment [2] it was 1 µM (active); in experiment [8], 5.01 µM (active); in experiment [9], 31.6 µM (active); in [10], 25.1 µM (active); in experiment [11], 10 µM (active). Further, the Potency in experiment [12] is 5.01 µM (active); in experiment [13], 5.01 µM (active); in experiment [14], 7.94 µM (active); in experiment [15] it was 7.94 µM (active); in experiment [18], 50.1 µM (active). The call in [3], in [4], in experiment [19], in experiment [6] and in experiment [7] was inactive. The Potency entry in [5] and in experiment [16] was “inactive” in each case. In [17], the max response is -10% and -5.06%.
